The campaign covered roughly 69,000 compounds. About 8,600 (12%) showed an effect of 50% or more. The entries come from a sample that favours strong results as a whole.

For the assay, the system named is Plasmodium berghei. Nature of the assay: Screen against P. berghei liver stage (PbLuc), transformed with Luciferase, at 10uM. Format: functional, HepG2. To be noted: tested at 10 uM.
`CCCNC(=O)Nc1ncc(-c2cccnc2)s1`: the INHIBITION is listed as 15.5%.
In the case of `Cn1ccc2ccc(C(=O)Nc3nc[nH]n3)cc21`, the INHIBITION amounted to 46.4%.
The value for `COCCOCC(=O)Nc1ccc(C)cc1F` was -29.2%; that for `CC(C)c1n[nH]c(C2CN(C(=O)Cn3ccccc3=O)CCO2)n1` (configuration not stated) was 62.1%; that for `Cn1ccc(CN2CCC(OCc3ccccc3)CC2)cc1=O` was 3.15%.
Under `COCCC(=O)N1CCCC(CCC(=O)NCc2ccccc2F)C1` (configuration not stated) stands -4.12%.
In the case of `COCCOCC1(CNCc2ccc(OC)cc2)C[C@@H](O)[C@@H](O)C1` (some centres not stated), the INHIBITION is reported as -1.12%.
With `c1ccc(OCCNC2=NCCCN2)cc1`, the INHIBITION was found to be 77.9%.
On to `CC(CNCc1ccncc1)Oc1ccccn1` (configuration not stated), for which the INHIBITION is -52.1%.
In the case of `O=C(Nc1nncs1)N1CCC(CCO)CC1`, the INHIBITION was 66.6%.
For `CCSCCN1CCCN(S(C)(=O)=O)CC1`, the INHIBITION is listed as 37.7%.
`CN(C)c1nc2c(c(N3CCc4c(c(CO)nn4C)C3)n1)CCNC2`: the INHIBITION is reported as -2.43%.
`CCCNC(=O)C1(CC2CC(c3ccccc3OC)=NO2)CCOCC1` (configuration not stated): the INHIBITION is given as 29.2%.
Under `N#CCCN(Cc1ccccn1)Cn1cc(Cl)cn1` stands 46.4%; under `O=C(c1ccncc1)N1CC2(CCNCC2)c2cc(Cl)ccc21`, 5.04%; under `COc1ccc(OC2CCN(C(=O)c3ccc(C)[nH]c3=O)CC2)cc1`, 29.85%.
The value for `CN(C)C(=O)N[C@H]1CN(C2CCOCC2)[C@@H]2CCCO[C@H]12` was 43.8%.
Consider `Cn1ccnc1CN1CCC2(CC1)COCCN(S(C)(=O)=O)C2`, for which the INHIBITION is on record as 36.5%.
For the compound `CCc1ncc(C(=O)N(C)Cc2cc(-c3ccncc3)no2)cn1`, the INHIBITION was 59.7%.
Consider `CCc1nc(C)sc1CN1CC[C@](C)(O)[C@H](C)C1`, for which the INHIBITION stood at 48.5%.
For the compound `COc1cccc(-c2cc(C(=O)Nc3nc[nH]n3)[nH]n2)c1`, the INHIBITION amounted to -43.7%.
On to `O=C(O)c1c[nH]c2cc(NS(=O)(=O)c3cccc(F)c3F)ccc12`, for which the INHIBITION was -10.1%.
With `COC1CCN(CC(=O)NCc2ccc(OCC(N)=O)cc2)CC1`, the INHIBITION was found to be 2.45%.
`CCN(C)c1ncnc2c1CCN(S(=O)(=O)c1ccccc1)CC2`: the INHIBITION is listed as 43.9%.
Turning to `Cc1cnn(CC2CCCCN2C(=O)Cn2nc(C)c(Cl)c2C)c1` (configuration not stated), the INHIBITION amounted to 13.8%.
Turning to `O=C(O)[C@@H]1CN(C2CCCCC2)C[C@H]1C1CC1`, the INHIBITION worked out at 9.34%.
For the compound `Cn1cnnc1C1CCN(c2cncc(-n3cccn3)n2)CC1`, the INHIBITION is listed as -8.19%.
`CCNC(=O)COc1ccc(C(=O)NC(C)CCc2ccco2)cc1` (configuration not stated): the INHIBITION is given as 20.6%.
Under `CN1CCN([C@H]2CCN(C(=O)c3nn(C)cc3Cl)C[C@H]2CCCO)CC1` stands 8.7%; under `COC1CCN(C(=O)Nc2ccccc2)CC(=O)N(C)c2ccccc21` (configuration not stated), 55.5%; under `CCc1ccccc1OCCN(C)C(=O)CCN1CCCCO1`, 69.3%.
Take `CCc1nsc(N2CCN(CC(=O)NCc3cccnc3)CC2)n1`: the INHIBITION is reported as 78.1%.
As for `COCCN(C(=O)c1ccn(-c2ccc(OC)cc2)n1)C(C)C(N)=O` (configuration not stated), the INHIBITION is given as 0.0996%.
Turning to `Cc1cc(N(C)Cc2cc(C(C)(C)C)n[nH]2)nc(-c2cccnc2)n1`, the INHIBITION turned out to be 76.5%.
Consider `CC(Cn1cccn1)NC(=O)CCc1nc(C(C)(C)C)no1` (configuration not stated), for which the INHIBITION was 10.6%.
Regarding `Cc1nc2c(c(C)c1CC(=O)NCc1cccs1)c(=O)[nH]n2C`, the INHIBITION is recorded as -0.219%.
Turning to `CN(C)C(=O)NCc1ncn2c1CN(Cc1ccco1)CCC2`, the INHIBITION is reported as 28.2%.
The value for `Cc1cnccc1CN1CC[C@@](C)(O)[C@H](Oc2cccc(F)c2)C1` was 56%; that for `CN(C)C(=O)[C@]12CCCN(CC3CC3)C[C@H]1CN(c1ccccn1)C2` was 0.618%.
As to `CC1(C)C[C@H](CCNC(=O)c2ccncc2)c2ccccc2O1`, the INHIBITION is given as 27.8%.
Under `CC(C)C(=O)Nc1ncn(Cc2cccc(Br)c2)n1` stands 53.3%; under `CC(SCCS(C)(=O)=O)c1nc(Cc2ccc(F)cc2)no1` (configuration not stated), 12.4%.
`CCNC(=O)C1CCCN(c2ccc(C#N)cc2C(F)(F)F)C1` (configuration not stated): the INHIBITION is 26.3%.
Regarding `O=S(=O)(CCNCCn1cccn1)c1ccccc1`, the INHIBITION is 19.8%.
As to `COC(=O)c1ccc(CCn2cnc(C#N)n2)cc1`, the INHIBITION is given as 13.8%.
On to `Cn1nnc2c1C(COCc1ccccn1)CN(Cc1ccoc1)C2` (configuration not stated), for which the INHIBITION is 49.2%.
Take `CCc1nc(C2CCCN2Cc2cc(=O)n(C)c(=O)n2C)no1` (configuration not stated): the INHIBITION is on record as -27.9%.
`CCN(C(=O)C1CC1)C(c1cccnc1)c1ccc2c(c1)CCO2` (configuration not stated): the INHIBITION worked out at 21.8%.
The value for `COc1ccc(F)c(CN2CCCC3(CCN(C4CCOCC4)C3)C2)c1` (configuration not stated) was 77.8%; that for `CCn1cc2[nH]c(OC)c(CNC(=O)CCC3CCCC3)cc-2c1=O` was 34.4%; that for `Cc1cnn(C2CN(Cc3nc(-c4cccnc4)no3)C2)c1` was 18.2%.
On to `c1ccc(-c2nnc([C@H]3CCN(C4CCC4)C3)o2)cc1`, for which the INHIBITION stood at 46.4%.
